Assay outcomes from PubChem BioAssay.
GIRK2 activator: activators of NPY4-receptor-primed GIRK2 channels, summary, cell-based, HEK293, thallium flux | G protein-activated inward rectifier potassium channel 2 (Homo sapiens), P48051 | HEK293 GIRK2/NPY4 cells, thallium flux fluorescence | activation (% efficacy), % for hits at 37.5 µM | 34,000 tested, under 10 active | AID 1259324, 2017;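 active means primary screen hit, no activity in plain HEK293 cells, and in GIRK2-only cells above 5% efficacy rising with concentration; inactive means the rest, including fluorescent compounds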;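 further: efficacy is normalized control-subtracted fluorescence 15 s after thallium addition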
GluA2 TARP mod: modulators of GluA2-stargazin AMPA receptor complexes, primary screen, cell-based, membrane potential dye; Voltage-dependent calcium channel gamma-2 subunit (Mus musculus) + Glutamate receptor 2 …; HEK293 GluA2+stargazin, membrane potential dye (FDSS), glutamate EC50; hits were called plate by plate, in both directions; calls only at 30 µM; hit rate 3.5% among 40,000; AID 1259245, 2017;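 active means any of four per-well response measures lying three or more SD from its plate-wide compound average, in either direction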
* marks the source's active call; other numbers are inactive results. The entries come from a sample that favours hits as a whole.

Screening CN(C)c1ccc(C(=O)Nc2nnc(-c3cccs3)o2)cc1 returned GluA2 TARP mod active.
COc1ccc(NC(=O)CSc2nc(-c3ccc(C)cc3)c3ccccc3n2)c(OC)c1 was read as GIRK2 activator inactive and GluA2 TARP mod active.
`CN1CC(NC(=O)CC(C)(C)C)CC1=O` (centres undefined) gave GIRK2 activator inactive.
For Cc1ccc(OCC(O)Cn2c(NCCN3CCOCC3)nc3c2c(=O)n(C)c(=O)n3C)cc1C (centres undefined) the results were GluA2 TARP mod inactive.
`COc1ccc(OC)c(-n2c(C)c(C)n3c4c(=O)n(CCN5CCOCC5)c(=O)n(C)c4nc23)c1` gave GluA2 TARP mod inactive.
For O=C(Nc1ccccc1Br)c1n[nH]nc1Nc1cccc(Cl)c1 the results were GIRK2 activator inactive and GluA2 TARP mod inactive.
COc1ccc2nc(-c3cccc(NC(=O)Nc4ccc(F)cc4)c3)cn2n1 was read as GIRK2 activator inactive and GluA2 TARP mod active.
For CC1CCCCN1C(=O)CSc1nc(-c2ccccc2)[nH]c1S(=O)(=O)c1ccccc1 (centres undefined) the results were GIRK2 activator inactive and GluA2 TARP mod active.
`Cc1ccsc1C(O)CNC(=O)CSCc1ccccc1` (centres undefined) gave GIRK2 activator inactive and GluA2 TARP mod inactive.
Screening COc1ccccc1CNC(=O)C(=O)NCCC1CCCCN1S(=O)(=O)c1ccccc1 (centres undefined) returned GluA2 TARP mod active.
COc1ccc(Cl)cc1NC(=O)Nc1ccc2c(c1)N(C(=O)c1ccccc1)CCC2 was read as GIRK2 activator inactive.
For COc1ccc(OCCNC(=O)CCc2sc(C)nc2-c2cccs2)cc1 the results were GIRK2 activator inactive and GluA2 TARP mod inactive.
Screening COc1cccc(C(CNC(=O)Nc2ccccc2)N2CCOCC2)c1 (centres undefined) returned GIRK2 activator inactive and GluA2 TARP mod inactive.
`CCOC(=O)Nc1nc(CC(=O)N2CCN(c3ccccc3F)CC2)cs1` gave GIRK2 activator inactive.
For Cc1nc(-c2cccs2)c(CCC(=O)Nc2ccc(OC(C)C)cc2)s1 the results were GIRK2 activator inactive and GluA2 TARP mod inactive.
CCS(=O)(=O)N1CCCc2cc(NS(=O)(=O)c3ccc(OC)c(C)c3)ccc21 was read as GluA2 TARP mod inactive.
`CC(C)CNC(=O)CCn1c(=O)c2ccccc2n2c(SCC(=O)Nc3cccc(F)c3)nnc12` gave GIRK2 activator inactive.
CCOc1cn(-c2ccc(F)cc2)nc1C(=O)N1CCCCC1 was read as GIRK2 activator inactive and GluA2 TARP mod inactive.
`COc1cccc2sc(N(CCN(C)C)C(=O)c3cc(C)nn3C)nc12` gave GIRK2 activator inactive and GluA2 TARP mod active.
Cc1nc2c(sc3cccc(F)c32)c(=O)n1CC(=O)NC1CCCCC1 was read as GIRK2 activator inactive.
For COCCN=Cc1c(NCCOC)nc2ccccn2c1=O the results were GIRK2 activator inactive and GluA2 TARP mod active.
`CCn1nc(C(=O)NCc2csc(-c3ccccc3)n2)ccc1=O` gave GIRK2 activator inactive and GluA2 TARP mod inactive.
`Cc1cc(-c2nnc(NC(=O)c3ccc(Cl)s3)o2)nn1C` gave GIRK2 activator inactive and GluA2 TARP mod inactive.
For O=C(Cc1csc(Nc2cccc(C(F)(F)F)c2)n1)N1CCN(c2ncccn2)CC1 the results were GIRK2 activator inactive and GluA2 TARP mod inactive.
For O=C(Nc1cccc(C(F)(F)F)c1)N1CCC2(CC1)NC(=O)N(Cc1ccccc1)C2=O the results were GIRK2 activator inactive and GluA2 TARP mod active.
Cc1ccc(C(=O)N2CCNC(=O)C2C)cc1 (centres undefined) was read as GIRK2 activator inactive and GluA2 TARP mod inactive.
For COC(=O)c1ccc(S(=O)(=O)N2CCNCC2)cc1 the results were GluA2 TARP mod inactive.
CN(C)CCN(C(=O)c1ccnn1C)c1nc2c(F)cccc2s1 was read as GIRK2 activator inactive.
For COc1ccc(C)c2sc(N(CCN3CCOCC3)C(=O)c3ccc([N+](=O)[O-])s3)nc12 the results were GluA2 TARP mod active.
Screening Cn1c(C(F)(F)F)nn(CCNC(=O)c2cc3ccccc3o2)c1=O returned GIRK2 activator inactive and GluA2 TARP mod inactive.
Screening CCOc1ccc(OCC(=O)N2CCN(c3ncnc4c3nnn4-c3ccc(OC)cc3)CC2)cc1 returned GluA2 TARP mod inactive.
Screening COc1cccc(NC(=O)c2sccc2S(=O)(=O)N2CCN(c3ccc(Cl)cc3)CC2)c1 returned GIRK2 activator inactive.
Screening Cc1ccc(S(=O)(=O)CCCC(=O)N(CCN(C)C)c2nc3c(C)cccc3s2)cc1 returned GIRK2 activator inactive and GluA2 TARP mod inactive.
For COc1ccc(S(=O)(=O)N2CCN(c3ccc(Nc4cccnc4)nn3)CC2)cc1 the results were GIRK2 activator inactive and GluA2 TARP mod active.
`COCCn1c(N)c(-c2nc3ccccc3n2C)c2nc3ccccc3nc21` gave GIRK2 activator inactive and GluA2 TARP mod active.
For Cc1ccc(-c2nnc(NC(=O)c3ccc(S(=O)(=O)N4CCCCC4)cc3)o2)cc1C the results were GIRK2 activator inactive and GluA2 TARP mod inactive.
Screening COc1ccc(S(=O)(=O)CC(=O)Nc2nc(-c3ccc(Cl)s3)cs2)cc1 returned GIRK2 activator inactive and GluA2 TARP mod inactive.
CCC(CC)C(=O)N1CCN(c2ncnc3c2nnn3-c2cccc(OC)c2)CC1 was read as GluA2 TARP mod active.
CCOc1cc(C)c(Cl)cc1S(=O)(=O)N1CCCCC1CC (centres undefined) was read as GluA2 TARP mod active.
Screening O=C(Cn1nc2c(c1NC(=O)CC1CCCCC1)CSC2)NCC1CCCO1 (centres undefined) returned GIRK2 activator inactive and GluA2 TARP mod inactive.
For Cc1ccc(N2CCN(c3ccc(S(=O)(=O)c4ccccc4)nn3)CC2)c(C)c1 the results were GIRK2 activator inactive and GluA2 TARP mod inactive.
Screening Cc1cc(C)n(CCNC(=O)c2ccc(N3CCCC3)nn2)n1 returned GIRK2 activator inactive and GluA2 TARP mod inactive.
`Cc1cccc(Cn2c(C3CC(=O)N(Cc4ccc(F)cc4)C3)nc3ccccc32)c1` (centres undefined) gave GluA2 TARP mod inactive.
C=CCn1c(N/N=C/c2cccc(OC)c2O)nc2c1c(=O)n(C)c(=O)n2C was read as GluA2 TARP mod active.
`COc1ccc(C(=O)Nc2ccc3c(c2)N(S(=O)(=O)c2ccc(C)cc2)CCC3)cc1` gave GIRK2 activator inactive and GluA2 TARP mod inactive.
`COc1cccc(C(=O)NCCS(=O)(=O)N2CCOCC2)c1` gave GluA2 TARP mod inactive.
For COc1cn(CC(=O)Nc2ccc(C(N)=O)cc2)c(CSc2nnnn2C)cc1=O the results were GIRK2 activator inactive and GluA2 TARP mod inactive.
For CC(=O)NCCc1nc2ccccc2n1Cc1c(C)c(C)cc(C)c1C the results were GIRK2 activator inactive and GluA2 TARP mod active.
For O=C(Nc1ccccc1)c1ccc(C(=O)Nc2ccccc2)nc1 the results were GluA2 TARP mod inactive.
